# The panel holds about 83,000 compounds, 20% with a hit somewhere; the sample as a whole holds those more often.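 Single-dose data. Exposure time 48 hours. Values below 10 considered active.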 Unmarked numbers belong to inactive results. The source made the active and inactive calls.
# Tests used:
# Test in all cases: NCI-60 one-dose screen, 48 h (100 = growth as untreated, 0 = no growth, -100 = all killed)
# Details in all cases: 10 µM
# NCI-H23 lung = tested on: NCI-H23 lung
# NCI-H226 lung = tested on: NCI-H226 lung
# NCI-H322M lung = tested on: NCI-H322M lung
# HOP-62 NSCLC = tested on: HOP-62 NSCLC
# NCI-H460 lung = tested on: NCI-H460 lung
# HOP-92 NSCLC = tested on: HOP-92 NSCLC
# NCI-H522 lung = tested on: NCI-H522 lung
# A549/ATCC NSCLC = tested on: A549/ATCC NSCLC
# 786-0 renal = tested on: 786-0 renal
# COLO 205 colon = tested on: COLO 205 colon
# DU-145 prostate = tested on: DU-145 prostate
# K-562 leukemia = tested on: K-562 leukemia
# MALME-3M melanoma = tested on: MALME-3M melanoma
# MDA-MB-231 breast = tested on: MDA-MB-231 breast
# SF-268 CNS = tested on: SF-268 CNS
# SF-295 CNS = tested on: SF-295 CNS
# SF-539 CNS = tested on: SF-539 CNS
# UACC-257 melanoma = tested on: UACC-257 melanoma
# M14 melanoma = tested on: M14 melanoma
Structure (SMILES),growth (NCI-H23 lung),growth (NCI-H226 lung),growth (NCI-H322M lung),growth (HOP-62 NSCLC),growth (NCI-H460 lung),growth (HOP-92 NSCLC),growth (NCI-H522 lung),growth (A549/ATCC NSCLC),growth (786-0 renal),growth (COLO 205 colon),growth (DU-145 prostate),growth (K-562 leukemia),growth (MALME-3M melanoma),growth (MDA-MB-231 breast),growth (SF-268 CNS),growth (SF-295 CNS),growth (SF-539 CNS),growth (UACC-257 melanoma),growth (M14 melanoma)
N#Cc1ccc(NC(=O)CSc2ccc(-c3ccc(Br)cc3)nn2)cc1,51.3%,44.8%,76.6%,88.6%,64.6%,70.2%,52%,64.7%,80.2%,112%,88.8%,48.7%,68.8%,76.7%,62.6%,58.9%,67.2%,47.3%,63.5%
C#CCNC(=O)CCC(=O)OC[C@]12CC[C@@H](C(=C)C)[C@@H]1C1CC[C@@H]3[C@@]4(C)CCCNC(C)(C)[C@@H]4CC[C@@]3(C)[C@]1(C)CC2 (stereo partly drawn),-91.8% (active),-80.8% (active),39.2%,-23.9% (active),-74% (active),-14.4% (active),-82.7% (active),-76.5% (active),-58.3% (active),-83% (active),17.8%,3.14% (active),-93.6% (active),-47.9% (active),42.8%,-85.5% (active),-99.3% (active),-78.4% (active),-80.4% (active)
CC(=O)c1ccc(Nc2nc(SC(C)C)nc(-c3ccccc3)c2C#N)cc1,22.4%,-25.1% (active),24.2%,-27.8% (active),20.2%,-15.8% (active),64.6%,57.3%,-56.6% (active),74.7%,43.8%,43%,8.39% (active),-0.399% (active),41.1%,-40.7% (active),-17.4% (active),96.1%,73.8%
Cc1ccc(C(=O)NNC(=O)CSc2nc3ccccc3c(=O)[nH]2)cc1,98.5%,92.4%,99.2%,98.8%,108%,90.6%,106%,111%,95.2%,97.8%,105%,97.6%,91.7%,91.1%,101%,96.3%,98.7%,105%,108%
COc1cc(/C=C/C(=O)c2ccc(NC(=O)CN3C(=O)NC(C)(c4ccccc4)C3=O)cc2)cc(OC)c1OC (stereo not drawn),15.6%,1.44% (active),56.5%,33.3%,2.48% (active),85%,32.8%,18.5%,27.5%,11.9%,12.4%,16%,69.5%,26.5%,23%,46.7%,-50.4% (active),52.6%,46.8%
O=C(NO)c1ccc(CNC(=O)[C@H]2Cc3c([nH]c4ccccc34)[C@H](c3ccc(Cl)cc3)N2)cc1,-50.8% (active),28.2%,28.5%,2.45% (active),10.3%,-17.1% (active),-35.2% (active),24.5%,22.6%,-82.7% (active),10.7%,9.83% (active),6.92% (active),-11.1% (active),22.6%,-17.4% (active),2.84% (active),15.1%,23%
CN(C)CCNC(=O)OCCCCOc1cc(O)c2c(=O)cc(-c3ccccc3)oc2c1,-2.08% (active),12.1%,-31.2% (active),2.14% (active),-33.9% (active),-42.6% (active),-77% (active),4.88% (active),-34.5% (active),-46.4% (active),-27% (active),8.72% (active),-96.8% (active),-77.8% (active),-44.9% (active),-90.5% (active),-100% (active),-79.7% (active),-75.1% (active)

# From PubChem BioAssay (NCI)
